Test systems include DU-145 prostate; K-562 leukemia; MALME-3M melanoma; MDA-MB-231 breast; RXF 393 renal; SF-268 CNS; SF-295 CNS; SF-539 CNS; UACC-257 melanoma; HCT-15 colon; HT29 colon; SNB-75 CNS; SNB-19 CNS; U251 CNS; PC-3 prostate; SK-MEL-5 melanoma; UACC-62 melanoma; LOX IMVI melanoma; SK-MEL-28 melanoma; M14 melanoma.
Common to all, as to experiment: NCI-60 one-dose screen, 48 h (100 = growth as untreated, 0 = no growth, -100 = all killed)
Common to all, as to conditions: 10 µM unless noted

Structures are written as SMILES. About 83,000 compounds went through this panel and 20% of them were active in at least one assay; those are over-represented in the sample as a whole.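 Values shown are percent growth following 48 h exposure of cells in 96-well plates to a single concentration of compound; below 10 was considered active.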 Values without a mark were called inactive. Calls of active or inactive are those of the source.

On to `Cc1cccc(/C=C2\N=C(c3ccccc3)N(c3ccc(S(N)(=O)=O)cc3)C2=O)c1`, for which the growth is 97% in the test on DU-145 prostate; 90.9% in the test on K-562 leukemia; 82.7% in the test on MALME-3M melanoma; 96.7% with MDA-MB-231 breast; 102% with RXF 393 renal; 91.4% in the test with SF-268 CNS. In addition, the growth in the test on SF-295 CNS was 86.5%; in the test with SF-539 CNS, 72.2%; with UACC-257 melanoma, 94.4%; in the test with HCT-15 colon, 91.8%; in the test with HT29 colon it was 86.1%; in the test with SNB-75 CNS, 49.9%. In addition, the growth with SNB-19 CNS is 80.1%; in the test with U251 CNS it was 95.1%; with PC-3 prostate it was 92.9%; in the test on SK-MEL-5 melanoma it was 88.5%; in the test on UACC-62 melanoma it was 92.8%; with LOX IMVI melanoma, 99%. The growth in the test with SK-MEL-28 melanoma is 101%.
Regarding `CCN(CC)c1ccc2cc(C(Nc3ccc(C)cc3)c3nnnn3C(C)(C)C)c(=O)oc2c1` (configuration not stated), the growth with DU-145 prostate was 105%; in the test with K-562 leukemia it was 87.5%; in the test on MALME-3M melanoma it was 105%; in the test on MDA-MB-231 breast, 84.5%; in the test with RXF 393 renal, 87.3%; in the test on SF-268 CNS, 92.6%. Also, the growth with SF-295 CNS is 102%; in the test on SF-539 CNS it was 103%; in the test on UACC-257 melanoma, 104%; in the test with M14 melanoma, 103%; in the test with HT29 colon, 94.8%; in the test on SNB-75 CNS, 77.6%. Further, the growth in the test with SNB-19 CNS was 87.8%; in the test with U251 CNS, 89.2%; in the test on PC-3 prostate it was 73.7%; with SK-MEL-5 melanoma, 83.4%; with UACC-62 melanoma it was 71.7%; in the test with LOX IMVI melanoma, 94.8%. Besides, the growth in the test on SK-MEL-28 melanoma was 106%.
With `O=C(NCCCNC(=O)OCc1ccc2cccc(O)c2n1)OCc1ccc2cccc(O)c2n1`, the growth was 28.7% with DU-145 prostate; 14.1% in the test on K-562 leukemia; 72.3% in the test on MALME-3M melanoma; 70% in the test with MDA-MB-231 breast; 0.757% (active) with RXF 393 renal; 54% in the test on SF-268 CNS. Further, the growth is 38.7% in the test with SF-295 CNS; 35.1% in the test on SF-539 CNS; 53.9% in the test on UACC-257 melanoma; 1.71% (active) with HCT-15 colon; 17% in the test on HT29 colon; 28.4% in the test with SNB-75 CNS. For the same molecule, the growth with SNB-19 CNS was 54.6%; with U251 CNS, 39.8%; with PC-3 prostate it was 56.6%; in the test on SK-MEL-5 melanoma, 61.5%; in the test with UACC-62 melanoma it was 39.6%; in the test with LOX IMVI melanoma, -73.2% (active).
For the molecule `O=C(N=c1n(-c2ccccc2)nc2n1CCN2C1=NCCN1C(=O)c1ccc(Cl)cc1)c1ccc(Cl)cc1`, the growth in the test on DU-145 prostate is 92.2%; with K-562 leukemia it was 47.1%; in the test with MALME-3M melanoma, 91.2%; in the test on MDA-MB-231 breast, 82.4%; in the test on RXF 393 renal, 48.6%; in the test with SF-268 CNS, 72.9%. Also, the growth in the test on SF-295 CNS was 86.2%; in the test with SF-539 CNS it was 80.2%; in the test on UACC-257 melanoma, 103%; in the test on M14 melanoma it was 62.5%; with HT29 colon, 59.7%; in the test on SNB-75 CNS, 68.8%. The growth in the test on SNB-19 CNS is 85.8%; in the test with U251 CNS, 72.8%; in the test with PC-3 prostate, 47.5%; in the test with SK-MEL-5 melanoma, 70.9%; with UACC-62 melanoma, 73.6%; with LOX IMVI melanoma, 86.6%. In addition, the growth with SK-MEL-28 melanoma is 88.8%.
Take `C#C[C@]1(O)CC[C@H]2[C@@H]3CC=C4c5nc(N)sc5CC[C@]4(C)[C@H]3CC[C@@]21C`: the growth in the test on DU-145 prostate is 71.2%; in the test on K-562 leukemia, 29.7%; in the test with MALME-3M melanoma, 42.1%; with MDA-MB-231 breast, 45.4%; with RXF 393 renal, -22.4% (active); in the test with SF-268 CNS it was 62.8%. Further, the growth in the test with SF-295 CNS was -43.6% (active); with SF-539 CNS, -32% (active); in the test with UACC-257 melanoma, 72.8%; in the test on M14 melanoma, 81.1%; in the test on HT29 colon it was 41.6%; with SNB-75 CNS it was -5.36% (active). Also, the growth with SNB-19 CNS was 71.6%; in the test with U251 CNS, 38.1%; in the test with PC-3 prostate, 47.5%; with SK-MEL-5 melanoma it was 60.4%; in the test on UACC-62 melanoma it was 30.3%; in the test with LOX IMVI melanoma, 55.4%. In the test with SK-MEL-28 melanoma, the growth was 57.1%.
As to `CNC(=O)c1cc(Oc2cccc3nc(NC(=O)Nc4cc(C(F)(F)F)cc(C(F)(F)F)c4)ccc23)ccn1`, the growth is 45.4% in the test with DU-145 prostate; 71.9% with K-562 leukemia; 21.3% with MALME-3M melanoma; 23.3% with MDA-MB-231 breast; 27.5% in the test with RXF 393 renal; 36.1% in the test on SF-268 CNS. Also, the growth with SF-295 CNS was 30.3%; with SF-539 CNS it was 38.9%; in the test with UACC-257 melanoma, 57.7%; in the test with M14 melanoma, 35.5%; in the test on HT29 colon, 16%; in the test with SNB-75 CNS, -23.7% (active). For the same molecule, the growth with SNB-19 CNS was 38.8%; in the test on U251 CNS it was -34.9% (active); with PC-3 prostate, 52.8%; with SK-MEL-5 melanoma, 59.9%; in the test on UACC-62 melanoma, 41.4%; in the test with LOX IMVI melanoma, 12.7%. Further, the growth in the test on SK-MEL-28 melanoma was 33.2%.
On to `CC[C@]12C=CCN3CC[C@@]4(c5ccc(OC)cc5N(C)[C@H]4[C@@](O)(C(=O)OC)[C@@H]1OC(=O)CCC(=O)O[C@H]1CC[C@H]4[C@@H]5CCC6=CC(=O)CC[C@@H]6[C@H]5CC[C@]14C)[C@@H]32`, for which the growth was 26% [100 µM] in the test on DU-145 prostate; 7.54% [100 µM] (active) in the test with K-562 leukemia; -16.4% [100 µM] (active) in the test on MALME-3M melanoma; -39.4% [100 µM] (active) in the test with MDA-MB-231 breast; -27.5% [100 µM] (active) with RXF 393 renal; 31.9% [100 µM] in the test on SF-268 CNS. Besides, the growth is 4.5% [100 µM] (active) in the test on SF-295 CNS; -40.4% [100 µM] (active) in the test on SF-539 CNS; 14.8% [100 µM] with UACC-257 melanoma; 1.67% [100 µM] (active) in the test on M14 melanoma; -21.8% [100 µM] (active) in the test on HT29 colon; -27.2% [100 µM] (active) with SNB-75 CNS. Moreover, the growth in the test on SNB-19 CNS is 21.7% [100 µM]; in the test on U251 CNS, 10.8% [100 µM]; in the test on PC-3 prostate, 11.3% [100 µM]; in the test with SK-MEL-5 melanoma it was -95.3% [100 µM] (active); with UACC-62 melanoma, -53.8% [100 µM] (active); in the test with LOX IMVI melanoma, -29.5% [100 µM] (active). In the test with SK-MEL-28 melanoma, the growth was -7.77% [100 µM] (active).

These data come from PubChem BioAssay (NCI).
